Laboratory results published in the supplement of paper PMC10849652.
Targets with a hit are over-represented here; the source holds about 8,800 in all. About 0.5% of all pairs of compound and target were hits.

Legend:
Assay in all cases: log2 fold change, soluble protein after heating vs DMSO (PISA); higher = thermal stabilisation; K562 lysate, 10 uM; active = over 0.2 and 3.5 SD of the protein, either way, in both replicates (recomputed)
[1] = compound: C#Cc1cccc(Nc2ncnc3cc(OCCOC)c(OCCOC)cc23)c1 [erlotinib]
Procedure, shortened: (§1)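 The values are log-two fold changes in thermal stability compared with solvent controls and come from duplicates. They were obtained by TMTpro 16plex LC-MS/MS, with channel sums equalised, on the supernatant after 21,000xg for 90 min. That supernatant came from crude K562 extract at 1 mg/mL protein treated with 10 μM compound for 30 min, heated for 3 min across 48°C-58°C, pooled and brought to 0.5% NP-40 at 4°C.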

[2] = compound: C/C(=N\NC(=O)C1=CC(=CC=C1)S(=O)(=O)N2CCOCC2)/C3=C(C=CC(=C3)Cl)O
Procedure, shortened: as §1

[3] = compound: C1=CC(=CC=C1C2=NC3=C(N2)C=C(C=C3)C(=O)N)OC4=CC=C(C=C4)Cl
Procedure, shortened: as §1

[4] = compound: C1=CC2=C(C=CC(=C2)/C=C\3/C(=O)NC(=NCC4=CC=CS4)S3)N=C1
Procedure, shortened: as §1

[5] = compound: C1=CC2=NC=CN=C2C=C1/C=C/3\C(=O)NC(=O)S3
Procedure, shortened: as §1

[6] = compound: C1=CC=C(C=C1)C2=NC(=C(N2)C3=CC=NC=C3)C4=CC(=C(C=C4)Cl)O
Procedure, shortened: as §1

[7] = compound: C1=CC=C2C(=C1)C3=NNC4=CC=CC(=C43)C2=O
Procedure, shortened: as §1

[8] = compound: C1CCN(C1)C(=O)NC2=CC=CC(=C2)NC3=NC=C(C(=N3)NCCC4=CN=CN4)Br
Procedure, shortened: as §1

[9] = compound: C1CN(CCC1(CC2=CC=C(C=C2)Cl)N)C3=NC=NC4=C3C=CN4
Procedure, shortened: as §1

[10] = compound: C1COCCN1CCN2C3=CC=CC=C3N=C2NC(=O)C4=CC(=CC=C4)[N+](=O)[O-] [IRAK-1-4 Inhibitor I]
Procedure, shortened: as §1

Measured: log2 fold change

MGST3 (UniProt O14880)
UniProt O14880, sequence (O14880 whole entry, looked up): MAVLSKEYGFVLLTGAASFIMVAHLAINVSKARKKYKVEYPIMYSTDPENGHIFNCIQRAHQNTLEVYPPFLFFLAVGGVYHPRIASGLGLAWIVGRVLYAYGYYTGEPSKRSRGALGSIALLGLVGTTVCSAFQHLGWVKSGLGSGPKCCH
inactive: [1] 0.007 | [2] 0.011 | [3] 0.008 | [4] 0.022 | [5] 0.011 | [6] -0.021 | [7] -0.054 | [8] -0.009 | [9] -0.035 | [10] 0.019

KIF4B (UniProt Q2VIQ3)
UniProt Q2VIQ3, sequence (Q2VIQ3 whole entry, looked up): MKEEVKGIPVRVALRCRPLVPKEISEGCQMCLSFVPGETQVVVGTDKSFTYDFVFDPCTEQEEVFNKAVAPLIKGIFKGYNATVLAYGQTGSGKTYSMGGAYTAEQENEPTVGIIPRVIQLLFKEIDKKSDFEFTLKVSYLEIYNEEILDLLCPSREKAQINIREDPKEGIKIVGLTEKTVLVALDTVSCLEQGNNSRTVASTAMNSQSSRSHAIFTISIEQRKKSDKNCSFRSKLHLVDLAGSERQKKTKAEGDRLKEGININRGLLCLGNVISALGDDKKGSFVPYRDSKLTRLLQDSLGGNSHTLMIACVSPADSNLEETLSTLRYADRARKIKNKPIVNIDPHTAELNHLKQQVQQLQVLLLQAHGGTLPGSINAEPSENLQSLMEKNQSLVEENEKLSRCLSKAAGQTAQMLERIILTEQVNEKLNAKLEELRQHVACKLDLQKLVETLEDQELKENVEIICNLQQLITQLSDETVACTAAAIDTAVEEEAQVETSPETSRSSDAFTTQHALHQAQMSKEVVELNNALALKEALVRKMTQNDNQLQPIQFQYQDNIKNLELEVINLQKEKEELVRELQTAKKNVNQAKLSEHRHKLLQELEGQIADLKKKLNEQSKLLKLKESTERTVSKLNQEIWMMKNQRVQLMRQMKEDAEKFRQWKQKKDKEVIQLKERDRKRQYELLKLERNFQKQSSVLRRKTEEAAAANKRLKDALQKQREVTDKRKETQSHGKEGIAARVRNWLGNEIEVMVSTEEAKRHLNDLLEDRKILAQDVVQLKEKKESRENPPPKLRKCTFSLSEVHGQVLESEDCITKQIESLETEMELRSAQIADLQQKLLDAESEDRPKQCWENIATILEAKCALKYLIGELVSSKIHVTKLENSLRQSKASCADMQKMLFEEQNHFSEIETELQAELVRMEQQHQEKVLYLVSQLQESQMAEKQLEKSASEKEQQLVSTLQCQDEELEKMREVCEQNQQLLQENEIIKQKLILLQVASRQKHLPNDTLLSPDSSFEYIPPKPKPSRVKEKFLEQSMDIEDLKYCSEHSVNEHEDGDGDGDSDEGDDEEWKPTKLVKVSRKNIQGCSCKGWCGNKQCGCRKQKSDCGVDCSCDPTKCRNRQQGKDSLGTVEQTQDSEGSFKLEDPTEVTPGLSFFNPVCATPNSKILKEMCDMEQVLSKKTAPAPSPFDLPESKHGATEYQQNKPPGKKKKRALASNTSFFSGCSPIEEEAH
inactive: [1] -0.018 | [2] -0.035 | [3] -0.017 | [4] 0.032 | [5] -0.005 | [6] 0.034 | [7] 0.004 | [8] -0.003 | [9] -0.027 | [10] -0.061

KIFC1 (UniProt Q9BW19)
inactive: [1] 0.003 | [2] 0.061 | [3] 0.011 | [4] -0.002 | [5] -0.048 | [6] 0.011 | [7] -0.012 | [8] -0.009 | [9] 0.025 | [10] -0.023

KNSTRN (UniProt Q9Y448)
UniProt Q9Y448, sequence (Q9Y448 whole entry, looked up): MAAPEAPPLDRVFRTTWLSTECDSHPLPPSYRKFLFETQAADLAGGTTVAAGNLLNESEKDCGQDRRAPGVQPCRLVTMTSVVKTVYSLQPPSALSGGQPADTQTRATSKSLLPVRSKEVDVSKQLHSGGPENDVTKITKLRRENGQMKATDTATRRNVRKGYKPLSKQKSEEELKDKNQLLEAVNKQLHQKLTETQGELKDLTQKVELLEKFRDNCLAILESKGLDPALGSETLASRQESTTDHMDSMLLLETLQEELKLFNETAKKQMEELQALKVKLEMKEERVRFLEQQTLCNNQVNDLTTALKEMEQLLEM
inactive: [1] -0.007 | [2] -0.003 | [3] -0.018 | [4] 0.006 | [5] -0.018 | [6] 0.015 | [7] 0.012 | [8] 0.036 | [9] -0.061 | [10] -0.039

MPI (UniProt P34949)
UniProt P34949, sequence (P34949 whole entry, looked up): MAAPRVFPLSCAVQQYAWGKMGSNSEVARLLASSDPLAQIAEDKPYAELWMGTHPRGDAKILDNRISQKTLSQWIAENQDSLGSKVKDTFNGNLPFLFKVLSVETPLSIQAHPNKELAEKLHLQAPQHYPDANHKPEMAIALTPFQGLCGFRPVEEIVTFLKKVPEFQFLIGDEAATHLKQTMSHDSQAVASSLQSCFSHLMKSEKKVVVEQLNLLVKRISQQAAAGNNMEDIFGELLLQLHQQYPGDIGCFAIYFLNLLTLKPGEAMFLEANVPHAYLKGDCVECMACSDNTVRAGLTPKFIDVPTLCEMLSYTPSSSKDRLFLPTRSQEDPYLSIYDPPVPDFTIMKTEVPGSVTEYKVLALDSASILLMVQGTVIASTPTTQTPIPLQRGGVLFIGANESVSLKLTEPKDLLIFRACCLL
inactive: [1] 0.02 | [2] 0.045 | [3] 0.046 | [4] -0.018 | [5] -0.014 | [6] 0.022 | [7] -0.02 | [8] -0.003 | [9] 0.038 | [10] 0.035

KIF11 (UniProt P52732)
UniProt P52732, sequence (P52732 whole entry, looked up): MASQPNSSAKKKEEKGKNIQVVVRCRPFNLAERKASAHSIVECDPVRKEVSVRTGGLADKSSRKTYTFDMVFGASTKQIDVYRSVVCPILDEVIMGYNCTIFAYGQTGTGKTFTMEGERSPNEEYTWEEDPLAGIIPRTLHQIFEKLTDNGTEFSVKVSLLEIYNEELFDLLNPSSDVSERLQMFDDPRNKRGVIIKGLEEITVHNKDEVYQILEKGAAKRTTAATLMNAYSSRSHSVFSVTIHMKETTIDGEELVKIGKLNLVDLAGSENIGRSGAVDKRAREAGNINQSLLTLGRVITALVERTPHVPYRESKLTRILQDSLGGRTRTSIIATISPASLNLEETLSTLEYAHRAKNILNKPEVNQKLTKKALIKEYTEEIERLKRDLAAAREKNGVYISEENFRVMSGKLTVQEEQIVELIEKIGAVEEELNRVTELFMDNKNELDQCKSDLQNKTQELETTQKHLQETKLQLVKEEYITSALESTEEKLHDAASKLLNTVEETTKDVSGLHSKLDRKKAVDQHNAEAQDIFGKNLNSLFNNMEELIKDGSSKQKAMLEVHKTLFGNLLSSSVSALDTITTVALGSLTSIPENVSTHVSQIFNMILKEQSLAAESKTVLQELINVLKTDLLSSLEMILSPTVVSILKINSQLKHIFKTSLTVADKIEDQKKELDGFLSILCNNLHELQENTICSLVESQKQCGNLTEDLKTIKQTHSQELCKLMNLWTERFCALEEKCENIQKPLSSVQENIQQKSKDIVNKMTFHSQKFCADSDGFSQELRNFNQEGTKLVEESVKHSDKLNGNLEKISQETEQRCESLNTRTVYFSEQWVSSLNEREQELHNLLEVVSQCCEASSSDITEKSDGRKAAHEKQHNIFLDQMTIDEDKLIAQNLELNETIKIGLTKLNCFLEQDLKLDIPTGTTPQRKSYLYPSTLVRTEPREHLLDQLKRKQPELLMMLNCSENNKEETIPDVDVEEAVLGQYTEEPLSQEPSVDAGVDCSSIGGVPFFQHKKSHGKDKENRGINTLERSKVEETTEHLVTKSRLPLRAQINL
inactive: [1] -0.014 | [2] 0.012 | [3] -0.016 | [4] -0.004 | [5] -0.004 | [6] -0.004 | [7] -0.023 | [8] -0.005 | [9] -0.013 | [10] -0.033

MRPL10 isoform 2 (UniProt Q7Z7H8)
inactive: [1] -0.032 | [2] 0 | [3] 0.043 | [4] 0.022 | [5] -0.141 | [6] -0.002 | [7] -0.016 | [8] -0.062 | [9] 0.015 | [10] 0.014

MAP4K2 (UniProt Q12851)
inactive: [1] 0.001 | [2] -0.202 | [3] -0.082 | [4] -0.195 | [5] 0.05 | [6] -0.057 | [7] 0.355 | [8] 0.288 | [9] -0.205 | [10] -0.046

MRPL19 (UniProt P49406)
inactive: [1] 0.02 | [2] 0.079 | [3] -0.041 | [4] -0.003 | [5] -0.007 | [6] -0.032 | [7] -0.019 | [8] -0.014 | [9] 0.005 | [10] 0

MAP7D3 (UniProt Q8IWC1)
inactive: [1] 0.069 | [2] 0.053 | [3] 0.281 | [4] 0.052 | [5] -0.023 | [6] -0.025 | [7] 0.044 | [8] -0.034 | [9] -0.012 | [10] -0.017

LAP3 (UniProt P28838)
inactive: [1] -0.034 | [2] 0.08 | [3] 0.082 | [4] -0.022 | [5] 0.013 | [6] -0.026 | [7] -0.017 | [8] 0.027 | [9] 0.008 | [10] 0.061

KIF22 (UniProt Q14807)
UniProt Q14807, sequence (Q14807 whole entry, looked up): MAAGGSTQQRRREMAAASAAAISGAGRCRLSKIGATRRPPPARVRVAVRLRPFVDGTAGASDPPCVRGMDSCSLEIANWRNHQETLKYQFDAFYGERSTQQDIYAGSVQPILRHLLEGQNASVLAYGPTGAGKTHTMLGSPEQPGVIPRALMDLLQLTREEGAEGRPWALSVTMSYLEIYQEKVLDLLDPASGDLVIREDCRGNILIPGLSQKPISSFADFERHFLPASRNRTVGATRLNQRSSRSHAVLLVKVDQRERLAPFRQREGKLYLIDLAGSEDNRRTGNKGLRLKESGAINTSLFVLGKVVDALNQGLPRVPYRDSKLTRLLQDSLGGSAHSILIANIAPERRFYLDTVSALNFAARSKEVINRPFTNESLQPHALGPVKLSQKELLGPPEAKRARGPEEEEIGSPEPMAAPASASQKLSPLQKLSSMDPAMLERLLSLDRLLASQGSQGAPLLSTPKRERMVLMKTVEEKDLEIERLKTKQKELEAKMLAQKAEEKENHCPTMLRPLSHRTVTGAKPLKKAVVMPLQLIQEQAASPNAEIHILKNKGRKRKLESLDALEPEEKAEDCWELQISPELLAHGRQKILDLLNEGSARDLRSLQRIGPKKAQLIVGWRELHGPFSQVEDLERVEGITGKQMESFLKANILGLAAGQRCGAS
inactive: [1] 0.012 | [2] -0.074 | [3] 0.076 | [4] -0.147 | [5] -0.007 | [6] -0.063 | [7] -0.123 | [8] 0.026 | [9] 0.05 | [10] 0.06

LUZP1 (UniProt Q86V48)
inactive: [1] -0.074 | [2] -0.06 | [3] -0.033 | [4] 0.027 | [5] -0.028 | [6] -0.009 | [7] 0.031 | [8] -0.009 | [9] 0.009 | [10] 0.085

MED12 isoform 2 (UniProt Q93074)
inactive: [1] 0.007 | [2] -0.037 | [3] 0 | [4] 0.009 | [5] 0.008 | [6] 0.004 | [7] -0.025 | [8] -0.013 | [9] 0.011 | [10] -0.035

MAP4 (UniProt P27816)
inactive: [1] 0.001 | [2] -0.013 | [3] 0.031 | [4] -0.003 | [5] -0.001 | [6] 0.023 | [7] -0.002 | [8] -0.007 | [9] 0.003 | [10] 0.024

LIG4 (UniProt P49917)
inactive: [1] 0.107 | [2] 0.014 | [3] -0.04 | [4] 0.028 | [5] 0.002 | [6] 0.024 | [7] -0.003 | [8] 0.009 | [9] -0.057 | [10] -0.001

MAP2K2 (UniProt P36507)
inactive: [1] 0.049 | [2] 0.005 | [3] 0.023 | [4] -0.023 | [5] -0.006 | [6] 0.001 | [7] 0.249 | [8] 0.219 | [9] 0.017 | [10] 0

LZTR1 (UniProt Q8N653)
inactive: [1] 0.051 | [2] 0.099 | [3] -0.018 | [4] -0.015 | [5] 0.022 | [6] -0.005 | [7] -0.071 | [8] 0.066 | [9] 0.106 | [10] 0.08

KSR1 (UniProt Q8IVT5)
inactive: [1] 0.011 | [2] -0.099 | [3] -0.038 | [4] 0.058 | [5] 0.022 | [6] 0.059 | [7] -0.078 | [8] 0.015 | [9] -0.037 | [10] -0.008

MAPK14 (UniProt Q16539)
UniProt Q16539, sequence (Q16539 whole entry, looked up): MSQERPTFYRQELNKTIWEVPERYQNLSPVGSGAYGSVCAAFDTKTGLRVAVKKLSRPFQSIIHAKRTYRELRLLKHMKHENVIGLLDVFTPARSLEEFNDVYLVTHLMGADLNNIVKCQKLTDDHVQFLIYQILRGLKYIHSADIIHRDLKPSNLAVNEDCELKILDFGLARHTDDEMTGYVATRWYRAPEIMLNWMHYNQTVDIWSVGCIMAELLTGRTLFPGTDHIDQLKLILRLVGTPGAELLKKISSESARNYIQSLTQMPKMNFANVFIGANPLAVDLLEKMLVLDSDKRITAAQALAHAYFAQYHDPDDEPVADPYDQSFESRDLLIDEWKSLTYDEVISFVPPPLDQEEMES
inactive: [1] 0.044 | [2] 0.038 | [3] -0.1 | [4] -0.05 | [5] -0.012 | [7] 0.081 | [8] -0.076 | [9] 0.015 | [10] 0.013
active: [6] 0.82

MAP2K4 isoform 2 (UniProt P45985)
inactive: [1] 0.035 | [2] -0.069 | [3] -0.035 | [4] -0.003 | [5] -0.001 | [6] 0.06 | [7] 0.283 | [8] 0.039 | [9] -0.058 | [10] 0.048

METTL7A (UniProt Q9H8H3)
active: [8] 0.385
inactive: [1] 0.029 | [2] 0.043 | [3] 0.183 | [4] 0.008 | [5] -0.041 | [6] 0.048 | [7] -0.016 | [9] 0.06 | [10] 0.036

MINDY1 isoform 3 (UniProt Q8N5J2)
UniProt Q8N5J2, sequence (Q8N5J2 whole entry, looked up): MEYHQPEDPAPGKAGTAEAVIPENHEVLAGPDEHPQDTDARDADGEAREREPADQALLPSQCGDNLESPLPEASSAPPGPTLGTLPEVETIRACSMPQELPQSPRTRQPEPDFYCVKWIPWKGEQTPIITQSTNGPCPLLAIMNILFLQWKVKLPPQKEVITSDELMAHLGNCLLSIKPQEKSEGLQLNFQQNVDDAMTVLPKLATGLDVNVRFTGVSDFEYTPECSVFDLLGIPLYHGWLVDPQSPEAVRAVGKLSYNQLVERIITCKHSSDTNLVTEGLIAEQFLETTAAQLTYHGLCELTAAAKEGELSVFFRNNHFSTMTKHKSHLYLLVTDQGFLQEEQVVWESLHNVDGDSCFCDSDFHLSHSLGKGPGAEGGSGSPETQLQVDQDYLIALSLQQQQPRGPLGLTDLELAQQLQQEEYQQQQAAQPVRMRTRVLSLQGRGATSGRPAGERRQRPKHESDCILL
inactive: [1] 0.052 | [2] -0.006 | [3] 0.048 | [4] -0.031 | [5] 0.245 | [6] 0.053 | [7] 0.056 | [8] -0.082 | [9] -0.066 | [10] -0.02

MARK1 (UniProt Q9P0L2)
inactive: [1] 0.105 | [2] 0.006 | [3] -0.018 | [4] 0.029 | [5] -0.01 | [6] -0.001 | [7] -0.26 | [8] -0.255 | [9] -0.111 | [10] -0.045

KRI1 (UniProt Q8N9T8)
inactive: [1] -0.017 | [2] -0.038 | [3] -0.017 | [4] -0.1 | [5] -0.012 | [6] 0.02 | [7] -0.138 | [8] 0.033 | [9] -0.04 | [10] 0.047

MED8 isoform 2 (UniProt Q96G25)
UniProt Q96G25, sequence (Q96G25 whole entry, looked up): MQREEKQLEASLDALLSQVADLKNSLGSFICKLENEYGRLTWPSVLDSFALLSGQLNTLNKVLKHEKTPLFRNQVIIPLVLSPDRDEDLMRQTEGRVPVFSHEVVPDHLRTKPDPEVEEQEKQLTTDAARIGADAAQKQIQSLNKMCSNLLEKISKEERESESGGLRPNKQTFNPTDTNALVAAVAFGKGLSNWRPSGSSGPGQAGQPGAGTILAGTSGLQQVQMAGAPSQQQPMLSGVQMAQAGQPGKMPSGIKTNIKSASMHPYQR
inactive: [1] 0.017 | [2] 0.007 | [3] -0.001 | [4] 0.021 | [5] 0.027 | [6] 0.008 | [7] 0 | [8] 0.014 | [9] 0.088 | [10] -0.005

LRWD1 (UniProt Q9UFC0)
inactive: [1] -0.031 | [2] -0.002 | [3] 0.031 | [4] 0.032 | [5] 0.057 | [6] 0.016 | [7] -0.014 | [8] 0.002 | [9] 0.03 | [10] -0.02
